Results as given in PubChem BioAssay (NCATS).
Results filed as inconclusive are left out. The source made the active and inactive calls. Unless noted, no rule for the calls is given here.

Experiments:
[1] = qHTS assay for cell viability of HEK293 cells (AID 743288; active = well fitted cell-killing curve with a large enough effect; also: % is scaled to controls: 0 for no effect and ±100 for the full control effect; nearly all actives have a fitted effect of over 50% in size); details: ATP luminescence (CellTiter-Glo), 18 h, hits give low values
Method in brief: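 The Tox21 protocol used parental HEK293 cells treated for 18 h at 37 C with compounds delivered by pintool; ATP-coupled luminescence after 30 min at room temperature gave viability.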

[2] = qHTS assay for cell viability of the p53RE-bla HCT-116 cell line (AID 743292; active = well fitted cell-killing curve with a large enough effect; also: % is scaled to controls: 0 for no effect and ±100 for the full control effect; nearly all actives have a fitted effect of over 55% in size); details: p53RE-bla HCT-116 viability, ATP luminescence, 16 h; series mostly up to 95 µM
Method in brief: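 ATP-based luminescent viability (CellTiter-Glo, 30 min RT) after 16 h compound treatment at 37 C of p53RE-bla HCT-116 cells, seeded at 4,000 cells/well and rested 5 h before dosing.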

[3] = biological target: Nuclear receptor subfamily 1 group I member 2 (Rattus norvegicus) (UniProt Q9R1A7); experiment: qHTS assay for small molecule activators of the rat pregnane X receptor (rPXR) signaling pathway (AID 651751); details: rPXR reporter cells, luciferase (One-Glo), 24 h; also: 0% is about no effect
[4] = qHTS assay for small molecule activators of the human pregnane X receptor (PXR) signaling pathway (AID 720659); details: DPX-2 HepG2 CYP3A4-luciferase, 24 h; series mostly up to 92.3 µM; also: 0% is about no effect

Chain of Nuclear receptor subfamily 1 group I member 2 (Rattus norvegicus) (Q9R1A7 whole entry, looked up): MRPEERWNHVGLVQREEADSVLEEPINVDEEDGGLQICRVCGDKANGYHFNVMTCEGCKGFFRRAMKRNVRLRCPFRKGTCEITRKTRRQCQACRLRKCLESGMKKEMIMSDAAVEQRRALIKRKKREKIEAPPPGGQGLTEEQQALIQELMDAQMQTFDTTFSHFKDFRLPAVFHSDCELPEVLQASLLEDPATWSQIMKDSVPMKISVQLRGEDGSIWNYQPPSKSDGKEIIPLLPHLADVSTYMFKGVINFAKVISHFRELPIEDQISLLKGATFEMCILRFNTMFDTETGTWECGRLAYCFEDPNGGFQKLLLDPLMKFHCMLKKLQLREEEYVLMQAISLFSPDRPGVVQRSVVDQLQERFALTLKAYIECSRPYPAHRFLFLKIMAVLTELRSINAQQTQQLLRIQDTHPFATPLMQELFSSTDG

ClCCl
inactive: max response [1] -3.33% | Potency [2] | max response [3] 1.89% | outcome [4]

CC(=O)CCc1ccccc1
inactive: max response [1] 0.331% | Potency [2] | max response [3] 3.15% | outcome [4]

O=[N+]([O-])c1c(Cl)cc(Cl)cc1Cl
inactive: max response [1] 8.66% | Potency [2] | max response [3] 9.05% | outcome [4]

Cc1ccc(Cl)cc1
inactive: max response [1] -4.66% | Potency [2] | max response [3] -4.31% | outcome [4]
